Bioassay records deposited in PubChem BioAssay by Sanford-Burnham Center for Chemical Genomics.
CRFR2-BP ag – agonists of CRF-BP/CRF-R2 complex, primary screen, cell-based, HEK293, calcium dye fluorescence, uHTS | CRF-binding protein / CRF receptor 2 complex (human) | calcium dye fluorescence (FLIPR); percent of saturating CRF peptide response | activation, % at 13.2 µM | 350,000 tested, 0.46% active | AID 588473, 2011;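 active = activation of at least 50%, plus an integration ratio under a set limit after plate pattern correction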
Cardio protect – cardioprotection against H2O2-induced cell death, primary screen, uHTS, H9c2 cells, ATPLite luminescence. H9c2 cardiomyocytes, H2O2 injury protection, 2 h. protection from H2O2 cell death, % at 20 µM. 360,000 tested, 0.63% active. AID 588492, 2011;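 active = compounds giving at least 50% protection of heart cells from peroxide-induced death in the single-dose screen, raw or plate-pattern-corrected value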
FAS TE block – FAS thioesterase domain inhibitors, primary screen, biochemical, fluorescence intensity, uHTS; Fatty acid synthase (Homo sapiens), P49327; recombinant FAS-TE, OMFH fluorogenic substrate, fluorescence endpoint; inhibition, % at 15 µM; 360,000 tested, 0.67% active; AID 602261, 2012;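 active = compounds whose normalised, plate-corrected inhibition of enzyme fluorescence in the single-dose primary screen is 50% or more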
PfG6PD inh – PfG6PD enzyme inhibitors, primary screen, biochemical, fluorescence intensity, uHTS | glucose-6-phosphate dehydrogenase-6-phosphogluconolactonase (Plasmodium falciparum 3D7) | PfGluPho enzyme, NADPH resazurin-diaphorase fluorescence | inhibition, % at 20 µM | 350,000 tested, 0.78% active;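 active = inhibition reaching at least a set limit at 20 µM in the primary screen, cut at about 59% in these data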
aDG glyco act – activators of alpha-DG glycosylation, primary screen, uHTS, Pro5-aDG cells, AlphaScreen | 360,000 tested, 0.22% active | alpha-DG glycosylation AlphaScreen (IIH6); 0% Pro5, 100% B10-LARGE cell signal | activation, % at 10 µM;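 active = activation of at least 8% versus controls, or a plate z-score of at least 8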;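 also: Pro5 are CHO cells carrying HIG-tagged alpha-DG that lacks glycosylation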
CRFBP-R2 block – antagonists of CRF-BP/CRF-R2 complex, primary screen, cell-based, HEK293, calcium dye fluorescence, uHTS; CRF-induced calcium fluorescence; inhibition, % at 11.8 µM; 350,000 tested, 0.59% active; AID 588475, 2011;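 active = inhibition of the ligand-induced calcium signal above about 50% at the single tested concentration, limit read from the data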
FAS-TE conf – FAS thioesterase domain inhibitors, confirmation, biochemical, fluorescence intensity, single concentration. shares compounds with FAS TE block. recombinant FAS-TE, OMFH fluorogenic substrate. inhibition, % at 15 µM. 2,300 tested, 45% active. AID 624325, 2012;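 active = compounds inhibiting the enzyme by at least 50% at 15 µM in any one of the replicates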
Each line names hits and unclear results; the compound was inactive in the other large screens (follow-up assays come after a bar, where shown). Hits are enriched below; roughly 3.2% of the tested compounds scored in any of these assays.

C/C(CC(c1ccccc1)c1c(O)c2ccccc2oc1=O)=N\Nc1ccc([N+](=O)[O-])cc1[N+](=O)[O-] (configuration not stated)	none
Cc1cccc(C)c1-n1nnnc1C(c1cccc2ccccc12)N1CCC(n2c(=O)[nH]c3ccccc32)CC1 (configuration not stated)	FAS TE block 85.5 (no result: CRFR2-BP ag, PfG6PD inh, CRFBP-R2 block) | FAS-TE conf inactive
Cc1cccc(C#N)c1	none
CCOC(=O)[C@]12Cc3ccc(C)cc3[C@H]1N(C1CCCCC1)C(=O)c1cc(OC)ccc12	FAS TE block 76.7 (no result: CRFR2-BP ag, Cardio protect, PfG6PD inh, CRFBP-R2 block) | FAS-TE conf 27.9
CC1(C(=O)O)CC12c1ccccc1-c1ccccc12 (configuration not stated)	none
COc1cc2cc(C(=O)N3CC(COS(C)(=O)=O)c4ccc(O)cc43)[nH]c2c(OC)c1OC (configuration not stated)	none
COC(=O)C1=C(c2ccc(-c3ccccc3)c(F)c2)C[C@@H]2CC[C@H]1N2C(=O)NC1Cc2ccccc2C1	FAS TE block 53.3 | FAS-TE conf inactive
O=c1[nH]c2ccccc2n1C1CCN(C(CCc2ccccc2)c2nnnn2C2CCCCC2)CC1 (configuration not stated)	FAS TE block 55.0 (no result: CRFR2-BP ag, PfG6PD inh, CRFBP-R2 block) | FAS-TE conf inactive
CCOC(=O)[C@]12Cc3cc(C)ccc3[C@H]1N(Cc1ccccc1)C(=O)c1cc(OC)ccc12	none (no result: CRFR2-BP ag, Cardio protect, PfG6PD inh, CRFBP-R2 block)
COC(=O)C1=C(c2ccc(-c3ccccc3)c(F)c2)C[C@@H]2CC[C@H]1N2C(=O)NCC1CC1	none
CCOC(=O)[C@]12Cc3ccccc3[C@H]1N(C(C)C)C(=O)c1ccccc12	none (no result: CRFR2-BP ag, Cardio protect, PfG6PD inh, CRFBP-R2 block)
CCOC(=O)c1cnc(SCc2ccc(Cl)c(Cl)c2)nc1N1CC1	none
CN1CC2CN(Cc3ccccc3)S(=O)(=O)C2C1 (configuration not stated)	none (no result: CRFR2-BP ag, PfG6PD inh, CRFBP-R2 block)
CCOC(=O)[C@]12Cc3cc(Cl)ccc3[C@H]1N(C)C(=O)c1cc(OC)ccc12	none (no result: CRFR2-BP ag, Cardio protect, PfG6PD inh, CRFBP-R2 block)
CCOC(=O)[C@]12Cc3cc(OC)ccc3[C@H]1N(C)C(=O)c1cc(OC)ccc12	none (no result: CRFR2-BP ag, Cardio protect, PfG6PD inh, CRFBP-R2 block)
Cc1ccc(Cn2nc(C(=O)Nc3ccc(Br)cc3)cc2C)cc1	none
CCCCCN1C(=O)c2cc(OC)ccc2[C@@]2(C(=O)OCC)Cc3cc(OC)ccc3[C@@H]12	FAS TE block 51.6 (no result: CRFR2-BP ag, Cardio protect, PfG6PD inh, CRFBP-R2 block) | FAS-TE conf inactive
O=C1C(Br)C2CCC1C2C(=O)O (configuration not stated)	none
O=c1oc2ccccc2c(O)c1C(c1ccc([N+](=O)[O-])cc1)c1c(O)c2ccccc2oc1=O	FAS TE block 75.8, CRFBP-R2 block 82.2 | FAS-TE conf 81.7
COC(=O)C1=C(c2ccc(Cl)c(C(F)(F)F)c2)C[C@@H]2CC[C@H]1N2C(=O)NCCOc1ccccc1	none
O=c1[nH]c2ccccc2n1C1CCN(C(c2cccc3ccccc23)c2nnnn2-c2ccc3c(c2)OCCO3)CC1 (configuration not stated)	FAS TE block 71.5 (no result: CRFR2-BP ag, PfG6PD inh, CRFBP-R2 block) | FAS-TE conf inactive
CCOC(=O)[C@]12Cc3cc(Cl)ccc3[C@H]1N(C1CCCCC1)C(=O)c1cc(OC)ccc12	FAS TE block 84.4 (no result: CRFR2-BP ag, Cardio protect, PfG6PD inh, CRFBP-R2 block) | FAS-TE conf 38.8
CCN(CCCl)c1cc(CN(C)C)cc(NC(=O)c2ccc(C(=O)Nc3cc(CN(C)C)cc(N(CC)CCCl)c3)cc2)c1	FAS TE block 51.0 | FAS-TE conf inactive
O=c1[nH]c2ccccc2n1C1CCN(C(c2cc3ccccc3o2)c2nnnn2-c2ccc3c(c2)OCCO3)CC1 (configuration not stated)	FAS TE block 65.8 (no result: CRFR2-BP ag, PfG6PD inh, CRFBP-R2 block) | FAS-TE conf inactive
CCOC(=O)[C@]12Cc3ccc(C)cc3[C@H]1N(C1CCCCC1)C(=O)c1ccccc12	FAS TE block 79.8 (no result: CRFR2-BP ag, Cardio protect, PfG6PD inh, CRFBP-R2 block) | FAS-TE conf 23.5
